In the supplement of paper PMC10338343:
± gives the standard deviation.

These sequences were tested on EfPiwi piRISC loaded with L1MC piRNA (26 nt) (assay: pre-steady-state target cleavage rate (min^-1); auxiliary factor: 500 nM Ephydatia muelleri Gtsf1; guide: L1MC piRNA 5'p-UAACUAAAUACUAUGCAAGCUGUAGG; MIWI and MILI are mouse PIWI proteins and EfPiwi is from a freshwater sponge; tags in brackets are library labels; higher = faster piRNA-guided slicing of the target).
In short: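 Sequencing of uncleaved targets, normalised to depth and to weakly complementary targets, was the readout of this Cleave-'n-Seq assay. A transcribed, DNA-blocked target RNA library (0.1 nM) was mixed with 1 nM active affinity-purified piRISC carrying one synthetic guide, with or without 500 nM GTSF1 partner protein, in HEPES–potassium acetate buffer at 33 °C for 0–8 or 0–960 min. Three trials were pooled, k3 was capped at 0.0001 min^-1, and a burst-and-steady-state fit gave the pre-steady-state cleavage rate.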
For UCCUGCUAGAGCUUGCAUAGUAUUUAGUAA, the “pre-steady-state target cleavage rate” value was 0.00419 ± 0.0014.
UCCUGCUAGAGCUUGCAUAGAAUUUAGUUA was tested, and the “pre-steady-state target cleavage rate” value was 0.0043 ± 0.0014.
In the case of UCCUGGAACAGCUUGCAUAGUAUAUAGUAA, the “pre-steady-state target cleavage rate” value is reported as 0.00251 ± 0.0017.
In the case of UCCUCCUACAGCUUGCAUACUAUUUACAAA, the “pre-steady-state target cleavage rate” value is reported as 0.0038 ± 0.0031.
In the case of UCCUGGAUCACCUUGCAUAGUAUUUAGAUA, the “pre-steady-state target cleavage rate” value is reported as 0.00551 ± 0.005.
In the case of UCCUCCUACAGCUUGCAUAGUAAAUACAAA, the “pre-steady-state target cleavage rate” value is reported as 0.00363 ± 0.003.
UCCUGGAUCUCCUUGCAUAGUAUUUAGAAA was tested, and the “pre-steady-state target cleavage rate” value was 0.00628 ± 0.0051.
In the case of UCCUGCUACAGCUUGCAUAGUAUAUACAAA, the “pre-steady-state target cleavage rate” value is reported as 0.00238 ± 0.0022.
With UCCUCCUACAGCUUGCAUAGUAUAAAGAAA the “pre-steady-state target cleavage rate” value was 0.00289 ± 0.0018.
UCCUCCUACAGCUUGCAUAGUAAUUACAAA was tested, and the “pre-steady-state target cleavage rate” value was 0.00353 ± 0.0025.
UCCUGCUAGAGCUUCCAUAGUAUUUAGUUA was tested, and the “pre-steady-state target cleavage rate” value was 0.00239 ± 0.0017.
With UCCUCCUACAGCUUGCAUAGUAAAUUCAAA the “pre-steady-state target cleavage rate” value was 0.00279 ± 0.0021.
UCCUGCUACAGCUUGCAUAGAAUUUUGUUA was tested, and the “pre-steady-state target cleavage rate” value was 0.00457 ± 0.0019.
In the case of UCCUCCUACAGCUUGCAUACUAAUUAGUUA, the “pre-steady-state target cleavage rate” value is reported as 0.00358 ± 0.0017.
In the case of UCCUGCUACAGCUUGGAUAGUAAUUAGUUA, the “pre-steady-state target cleavage rate” value is reported as 0.00773 ± 0.0024.
UCCUGGAUGAGCUUGCAUAGUAUUUAAUUA was tested, and the “pre-steady-state target cleavage rate” value was 0.00294 ± 0.0025.
In the case of UCCUGCUACAGCUUCCAUAGUAUUUAGUUA, the “pre-steady-state target cleavage rate” value is reported as 0.00342 ± 0.0012.
For UCCUGGAUCAGCUUGCAUAGUAUAAAGUAA, the “pre-steady-state target cleavage rate” value was 0.00455 ± 0.0038.
UCCUGCUACUGCUUGCAUAGUAUUUACAAA was tested, and the “pre-steady-state target cleavage rate” value was 0.00262 ± 0.0024.
With UCCUGCUACAGCUAGCAUAGUAUUUAGAUA the “pre-steady-state target cleavage rate” value was 0.00409 ± 0.0015.
In the case of UCCUCCUACAGCUUGCAAACUAUUUAGUUA, the “pre-steady-state target cleavage rate” value is reported as 0.00937 ± 0.0039.
With UCCUGCUACAGCUUGCAUAGUAUUAUGUUA the “pre-steady-state target cleavage rate” value was 0.00406 ± 0.002.
In the case of UCCUGGUACAGCUUGCAUUGUAUUUAGAUA, the “pre-steady-state target cleavage rate” value is reported as 0.00292 ± 0.0018.
UCCUGCUACAGCUUGCAUAGUAUUUUGAAA was tested, and the “pre-steady-state target cleavage rate” value was 0.0045 ± 0.0018.
For UCCUCCUACAGCUUGCAUAGUAUUAACAAA, the “pre-steady-state target cleavage rate” value was 0.00454 ± 0.0033.
In the case of UCCUGGAUGUCGAACCAUAGUAUUUAGGUA, the “pre-steady-state target cleavage rate” value is reported as under 0.0001.
In the case of UCCUCCUACAGCUUCCAUAGUAUUUAGUUA, the “pre-steady-state target cleavage rate” value is reported as 0.0042 ± 0.0019.
For UCCUGGAUGUGCUUGCAUAGUAUUUAGUAUA, the “pre-steady-state target cleavage rate” value was 0.00507 ± 0.0027.
In the case of UCCUCCUACAGGUUCCAUAGUAUUUAGUUA, the “pre-steady-state target cleavage rate” value is reported as 0.0023 ± 0.0012.
UCCUGCUACAGCUUGCAUAGUUUAUAGUUA was tested, and the “pre-steady-state target cleavage rate” value was 0.00312 ± 0.0027.
UCCUGGAUCAGCUUGCAUACUAUUUACUUA was tested, and the “pre-steady-state target cleavage rate” value was 0.00362 ± 0.0032.
UCCUCCUAGAGCUUGCAUAGUUUUUAGUUA was tested, and the “pre-steady-state target cleavage rate” value was 0.00428 ± 0.0017.
UCCUGCUACAGCUUGCAUAGGAUUUAGUUA was tested, and the “pre-steady-state target cleavage rate” value was 0.00356 ± 0.001.
UCCUGGAUGAGCUUGCAUUGUAUUUAGAUA was tested, and the “pre-steady-state target cleavage rate” value was 0.00248 ± 0.0021.
UCCUGCUACAGCUUGCAUAGUUUUUAGUAA was tested, and the “pre-steady-state target cleavage rate” value was 0.00424 ± 0.0013.
With UCCUGGUACAGCUUGCAUAGUAUUAUCUAA the “pre-steady-state target cleavage rate” value was 0.00312 ± 0.0027.
With UCCUGGAUCAGCUUGCAUAGUAUUUUGAUA the “pre-steady-state target cleavage rate” value was 0.00716 ± 0.003.
In the case of UCCUGCUACAGCUUGCUUAGUAUUUAGAUA, the “pre-steady-state target cleavage rate” value is reported as 0.00495 ± 0.0028.
With UCCUCCUACAGCUUGCAUAGUAAAAAGUAA the “pre-steady-state target cleavage rate” value was 0.00344 ± 0.0029.
With UCCUCCUACAGCUUGCAUAGUAUUAAGUAA the “pre-steady-state target cleavage rate” value was 0.00642 ± 0.0035.
